Screening results deposited in PubChem BioAssay by National Center for Advancing Translational Sciences (NCATS).
FMDV antiviral = High Throughput Screening for Foot and Mouth Disease Virus Antivirals. Potency, µM (top dose mostly 57.9 µM), without a hit: at the top dose activity change, negative = inhibition, actives largely listed as inhibitors. FMDV antiviral cell-based qHTS. AID 1159524, 2015. 1.2% of 410,000 active; calls by dose curve; tested in HEK293T cells; further: read-out not given here; potency means the concentration at half of the fitted maximal effect; nearly all actives have a fitted effect of over 45% in size
HCMV inh = qHTS Assay for inhibitors of the human cytomegalovirus (HCMV). activity change, negative = inhibition, % at 57.5 µM. HFF cells, HCMV-luciferase reporter, 72 h; hits give low values. 4.5% of 410,000 active; in the data active means activity change below about -60%; inconclusive means no clear call, values can overlap the other calls; inactive means above about -39%
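Two-dose cell screen: HFF monolayers treated with compounds and infected with luciferase-expressing HCMV at 1 PFU/cell, 72 h at 37C, then lysed for luciferase measurement.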
MARV entry inh = qHTS for inhibitors of binding or entry into cells for Marburg Virus; Marburg virus pseudotyped entry inhibition, cell reporter; AID 540276, 2011; Potency, µM (highest dose often 37.8 µM), for inactives: at the top dose activity change, negative = inhibition, usual class: inhibitors; 1.8% of 300,000 active; calls by dose curve; tested in HEK293 cells; further: potency means the concentration at half of the fitted maximal effect
Lassa entry inh = qHTS for Inhibitors of binding or entry into cells for Lassa Virus. Lassa virus pseudotype entry inhibition, cell reporter. 1.2% of 300,000 active. Potency, µM (top dose mostly 37.9 µM), for inactives: at the top dose activity change, negative = inhibition, usual class: inhibitors; calls by dose curve; tested in HEK293 cells; further: potency means the concentration at half of the fitted maximal effect; nearly all actives have a fitted effect of over 50% in size
Numbers without * were called inactive; ? = inconclusive; . = no result shown; [ ] = remark or other dose. Most compounds without a hit are left out; they make up all but 6.2% or so of the library. On the % scale 0 is the no-effect control and ±100 the full control effect.

SMILES | FMDV antiviral | HCMV inh | MARV entry inh | Lassa entry inh
CN(CCOc1ccccc1)C(=O)c1ccc2c(c1)OCO2 | 47% | 0 | 25% | -1%
CCOC(=O)c1ccc(NC(=O)c2ccc(C)c(S(=O)(=O)N3CCOCC3)c2)cc1 | 14µM* | ? | 2.8µM* | ?
COc1cc(NC(=O)CSc2nc3ccccc3nc2Cc2ccc(Cl)cc2)cc(OC)c1 | 2.5µM* | 0 | . | -16%[46.1 µM]
COc1ccc(S(=O)(=O)N(CC(=O)NCCSCc2ccccc2)c2ccc(C)cc2)cc1 | -4% | -4 | -9%[46.1 µM] | -13%[46.1 µM]
CCN(CC)CCNCc1nc2ccccc2c(=O)n1-c1ccc(F)cc1 | -16% | -7 | 5% | -11%
Cc1ccc(OCC(=O)NC(=S)Nc2cccc(NC(=O)c3ccc(Cl)cc3Cl)c2)cc1 | 0% | -73* | 5% | 9%
CCn1c(CCNC(=O)c2ccc(Cl)c(Cl)c2)nnc1SCCOc1ccc(OC)cc1 | 40µM* | -65* | -25% | 7%
C=CCn1c(COc2ccccc2F)nnc1SCC(=O)c1c[nH]c2ccccc12 | -30% | -34 | 13µM* | ?
O=C1CN(C(=O)Cc2ccccc2)C(c2ccc(F)cc2)c2cc(Br)ccc2N1 (centres undefined) | -19% | 15 | 10µM* | ?
CCCNC(=O)c1cc(Cl)c(NC(=O)C2=C(C)OCCS2)cc1OC | -1% | -35 | . | .
CCOc1ccc(-c2nnn(CC(=O)N3CCCC(C)C3)n2)cc1 (centres undefined) | -8% | -70* | . | .
O=C(c1ccc(NS(=O)(=O)c2ccc(F)cc2)cc1)N1CCCCC1 | -15% | -24 | -19% | 3%
N#C/C(=N\Nc1ccc([N+](=O)[O-])cc1)C(N)=S | -27% | -95* | ? | ?
COc1cc(NC(=O)COc2cccc3c2OC(C)(C)C3)cc(OC)c1OC | 22µM* | -39 | . | .
CC(=O)NC(c1cccc([N+](=O)[O-])c1)c1ccc2cccnc2c1O (centres undefined) | -26% | -102* | ? | ?
Cc1nnn(C23C[C@@H]4C[C@@H](CC(C(=O)N5CCN(c6ccccc6)CC5)(C4)C2)C3)n1 | ? | -87* | . | .
CNC(=O)COC(=O)c1c2c(nc3ccccc13)CCC2 | -23% | -13 | . | .
COc1cc(/C=N/NC(=O)c2ccncc2)ccc1OCC(=O)Nc1ccc(C)c(C)c1 | 0% | -22 | -23%[46.1 µM] | .
CCCCC(CC)COC(=O)c1ccc(N(C)C)cc1 (centres undefined) | 0% | -18 | . | .
N#Cc1ccc(Oc2cccc3cccnc23)c([N+](=O)[O-])c1 | -10% | ? | -13%[46.1 µM] | ?
CN(C)S(=O)(=O)N1CCC(Oc2cccc(C(=O)N3CCCCCC3)c2)CC1 | -18% | -14 | ? | ?
COc1ccc(CC(=O)NNC(=S)NC(=O)c2cccnc2)cc1 | 4% | 23 | ? | 13%
Cc1cc(NC(=O)c2cc(-c3cccnc3)nc3c(C)c(C)ccc23)no1 | ? | -64* | ? | -15%
O=C(Nc1ccc2c(c1)CCC2)c1ccc(F)cc1 | -3% | 51 | 11µM* | ?
Cc1c(C(=O)O)cc(-c2ccccc2)n1Cc1ccccc1 | -3% | 48 | 15% | ?
SMILES | FMDV antiviral | HCMV inh | MARV entry inh | Lassa entry inh
O=C(Cc1n[nH]c(=O)c2ccccc12)OCC(=O)c1ccc(F)cc1 | -22% | 16 | ? | 8%[46.1 µM]
CN(Cc1ccccc1)C(=O)COC(=O)c1ccccc1SCC(=O)N1CCCC1 | -14% | -61* | -2% | 7%
COc1cccc(O)c1CN1CCC(C(=O)Nc2ccc(Oc3cccnc3)cc2)CC1 | -10% | ? | 11µM* | -26%
CCOC(=O)/C=C/C(=O)Nc1ccccc1-c1ccccc1NC(=O)/C=C/C(=O)OCC | ? | -98* | ? | 13µM*
CSc1ncc(C(=O)NCc2ccccc2F)c(-c2ccccc2)n1 | -5% | -27 | . | -3%[46.1 µM]
COc1ccccc1-n1cnnc1SCC(=O)NC1CCCCC1 | -9% | -83* | . | .
Cc1cc(Nc2cccc(Cl)c2)nc2ccc(NC(=O)c3cccc(N(C)C)c3)cc12 | -10% | -35 | . | -14%[46.1 µM]
C=CCNC(=O)CN1C(=O)NC(C)(c2ccc(OC)cc2)C1=O (centres undefined) | 4% | -99* | 4%[46.1 µM] | 23%
CN(CC(=O)Nc1ccc(F)cc1)C(=O)C1CCN(C(=O)Nc2ccccc2)CC1 | 7% | -5 | . | .
C[C@H](c1ccccc1)N1C[C@H](COCc2ccccc2)Oc2cc(N3CC[C@H](N(C)C)C3)ccc2S1(=O)=O | 16% | ? | . | .
O=c1[nH]c(/C=C\c2cccs2)nc(O)c1[N+](=O)[O-] | -10% | -32 | 9%[46.1 µM] | ?
COc1ccc(C(O)c2ncc(-c3ccccc3)[nH]2)cc1F (centres undefined) | 38% | -101* | . | .
COc1cc(CNCc2ccccn2)ccc1OCc1ccccc1Cl | ? | -67* | ? | -18%
CCCCCCCCNCCS(=O)(=O)NCCCCCCCC | ? | -102* | . | .
CCN(CC)CCCNC(=O)CCc1c(C)nc2c(c1C)c(=O)n(C)c(=O)n2C | -14% | -65* | 2%[46.1 µM] | 5%[46.1 µM]
COc1ccc(Oc2ncc3ncc(=O)n(C)c3n2)cc1 | 24% | . | . | .
COc1ccc(CCNC(=O)c2cc3c(=O)n4cccc(C)c4nc3n(CCCN3CCOCC3)c2=N)cc1 | 0% | -95* | . | .
Cc1ccnc(Sc2ccc([N+](=O)[O-])cc2[N+](=O)[O-])n1 | ? | -22 | 13µM* | ?
Cn1c(C(=O)N2CCCC(C(=O)NCc3ccc4c(c3)OCO4)C2)cc2sccc21 (centres undefined) | 0% | -13 | 0% | .
O=C(Cc1ccccc1)NN=Cc1ccccc1 | 19% | -1 | 2% | 12%[46.1 µM]
COc1cc(CNc2nc(C)c([N+](=O)[O-])c(C)c2C#N)cc(OC)c1OC | 25µM* | 40 | ? | ?
COc1cc(O)c2c(=O)c3c(O[C@H]4O[C@@H](CO)[C@H](O)[C@@H](O)[C@@H]4O)ccc(O)c3oc2c1 | ? | -7 | . | .
CCCC1OC2CC3C4CCC5=CC(=O)C=CC5(C)C4C(O)CC3(C)C2(C(=O)O)O1 (centres undefined) | 12% | 32 | . | .
COc1cccc(/C=C(/C(=O)OCC(N)=O)c2ccccc2)c1 | -19% | -18 | -9%[46.1 µM] | .
CCOC(=O)Cc1ccc(NC(=O)c2ccc([N+](=O)[O-])cc2)cc1 | -3% | -33 | -19% | -20%
COc1ccc(CCNC(=O)c2ccc(CNS(=O)(=O)c3cc(C)ccc3C)cc2)cc1OC | 20µM* | ? | 10µM* | ?
C[C@H]1CN([C@@H](C)CO)C(=O)c2cccc(NC(=O)C3CC3)c2O[C@H]1CN(C)C(=O)Nc1ccc2c(c1)OCO2 | -3% | 22 | . | .
Cc1ccc(-c2c[n+]3c(n2-c2ccccc2)CCC3)cc1 | ? | -96* | ? | ?
